Measured values reported in PubChem BioAssay (NCI).
About 79,000 compounds went through this panel and 15% of them were active in at least one assay; those are over-represented in the sample as a whole. Activity calls are given as the source filed them. Rule as the data show it: active = growth inhibition above about 70%; inactive = the rest.

Tests used:
[1] = NCI Yeast Anticancer Drug Screen. Data for the rad52 strain (AID 147);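 also: 0% = growth of vehicle-treated control cultures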; details: S. cerevisiae rad52 mutant growth inhibition, hits give high values
In short: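 Screen used a yeast mutant impaired in DNA repair. After compound exposure, growth was measured. Values reflect inhibition compared with vehicle-treated cells.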

[2] = NCI Yeast Anticancer Drug Screen. Data for the wt1 strain (AID 149);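 also: 0% = growth of vehicle-treated wt1 cultures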; details: S. cerevisiae wt1 strain (SPY 50644) growth inhibition, hits give high values
In short: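 Each compound is tested on wt1 yeast and the loss of growth versus vehicle gives the inhibition value.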

[3] = NCI Yeast Anticancer Drug Screen. Data for the rad50EPP+ strain (AID 151);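 also: 0% = growth of vehicle-treated control cultures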; details: S. cerevisiae rad50 mutant strain, hits give high values
In short: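 Exposing the rad50EPP+ strain to each compound, growth was compared with vehicle-only cultures to give inhibition.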

[4] = NCI Yeast Anticancer Drug Screen. Data for the mgt1 strain (AID 153); details: S. cerevisiae mgt1 mutant growth inhibition, hits give high values
In short: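 Genetically defined yeast (mgt1) treated with compound; inhibition of growth expressed against vehicle-treated controls.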

[5] = NCI Yeast Anticancer Drug Screen. Data for the rad50 strain (AID 155);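 also: 0% = growth of vehicle-only cultures of the same strain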; details: S. cerevisiae rad50 strain growth inhibition, hits give high values
In short: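 Vehicle-treated cultures provide the reference for the growth inhibition reported for compound-exposed, repair-deficient yeast.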

[6] = NCI Yeast Anticancer Drug Screen. Data for the mec2-1 strain (AID 157); details: S. cerevisiae mec2-1 strain, hits give high values
In short: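 Readout is yeast growth inhibition, normalised to vehicle-treated controls, in the mec2-1 strain exposed to compound.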

[7] = NCI Yeast Anticancer Drug Screen. Data for the rad14 strain (AID 159);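 also: 0% = growth of vehicle-treated control cultures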; details: S. cerevisiae rad14 strain growth inhibition, hits give high values
In short: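 Inhibition of growth is reported for a repair-deficient yeast mutant following compound treatment, calculated relative to cultures that received vehicle.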

[8] = NCI Yeast Anticancer Drug Screen. Data for the sgs1 mgt1 strain (AID 161);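 also: 0% = growth of cultures given vehicle only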; details: S. cerevisiae sgs1 mgt1 strain, hits give high values
In short: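 Yeast cells carrying a defined DNA-repair defect were exposed to test compounds. Growth inhibition was measured relative to vehicle-treated controls.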

[9] = NCI Yeast Anticancer Drug Screen. Data for the CLN2oe strain (AID 163);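 also: 0% = growth of vehicle-only control cultures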; details: S. cerevisiae CLN2oe strain, hits give high values
In short: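 Values reflect how much compound exposure reduced yeast growth, referenced to vehicle-exposed cells. Assay organism is a strain with a defined genetic change affecting cell-cycle control.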

[10] = NCI Yeast Anticancer Drug Screen. Data for the cln2 rad14 strain (AID 165);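 also: 0% = growth equal to vehicle treated cultures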; details: S. cerevisiae cln2 rad14 strain, hits give high values
In short: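 Relative to vehicle controls, growth inhibition of compound-treated cln2 rad14 yeast was recorded.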

[11] = NCI Yeast Anticancer Drug Screen. Data for the bub3 strain (AID 167); details: S. cerevisiae bub3 mutant strain, hits give high values
In short: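 Mutant yeast screening strain plus compound; vehicle-treated cultures serve as the 0% inhibition reference.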

[12] = NCI Yeast Anticancer Drug Screen. Data for the wt2 strain (AID 169); details: S. cerevisiae wt2 strain growth inhibition, hits give high values
In short: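 Values express reduction in yeast growth under compound treatment, referenced to vehicle-treated cells.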

[13] = NCI Yeast Anticancer Drug Screen. Data for the mlh1 strain (AID 171);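 also: 0% = growth of vehicle-treated control cultures of the same strain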; details: S. cerevisiae mlh1 strain growth inhibition, hits give high values
In short: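 Steps: expose the defined-mutant yeast strain to compound; expose a parallel culture to vehicle; measure growth; express compound effect as inhibition relative to the vehicle culture.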

[14] = NCI Yeast Anticancer Drug Screen. Data for the sgs1 strain (AID 173);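 also: 0% = growth of vehicle-only control cultures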; details: S. cerevisiae sgs1 mutant, hits give high values
In short: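 Treat defined-mutant yeast with compound; measure growth; calculate inhibition relative to vehicle-treated cells.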

[15] = NCI Yeast Anticancer Drug Screen. Data for the mlh1 rad18 strain (AID 175); details: S. cerevisiae mlh1 rad18 strain growth inhibition, hits give high values
In short: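 Test agents were incubated with a yeast strain of defined genotype (DNA damage repair defect). Inhibition of growth was derived by comparison with vehicle-exposed cultures.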

[16] = NCI Yeast Anticancer Drug Screen. Data for the rad18 strain (AID 177); details: S. cerevisiae rad18 mutant growth inhibition, hits give high values
In short: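 A genetically defined yeast mutant impaired in DNA damage repair was treated with test compounds, then its growth was measured against cultures receiving vehicle alone.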

[17] = at 5.0 µM (retest, dose inferred, filed as 0.5)
[18] = at 50.0 µM (retest, dose inferred, filed as 5.0)

Measured: growth inhibition

[N-]=[N+]=C1C(Cl)=C(Cl)C(Cl)=C1Cl
inactive: [1]; at 1.2 µM -1% | [1]; at 3.7 µM 17% | [1]; at 11.0 µM 63% | [2]; at 1.2 µM -3% | [2]; at 3.7 µM -2% | [2]; at 11.0 µM 44% | [3]; at 1.2 µM 1% | [3]; at 3.7 µM 6% | [3]; at 11.0 µM 32% | [4]; at 1.2 µM -1% | [4]; at 3.7 µM -1% | [4]; at 11.0 µM 46% | [5]; at 1.2 µM 6% | [5]; at 3.7 µM 8% | [5]; [17] 62% | [5]; at 11.0 µM 65% | [6]; at 1.2 µM 1% | [6]; at 3.7 µM 2% | [6]; [17] 15% | [6]; at 11.0 µM 59% | [7]; at 1.2 µM 1% | [7]; at 3.7 µM 5% | [7]; at 11.0 µM 44% | [8]; [17] 20% | [9]; at 1.2 µM -2% | [9]; at 3.7 µM 2% | [9]; at 11.0 µM 50% | [10]; [17] -6% | [11]; at 1.2 µM -8% | [11]; at 3.7 µM 1% | [11]; [17] 11% | [11]; at 11.0 µM 62% | [12]; at 1.2 µM 0% | [12]; at 3.7 µM 0% | [12]; at 11.0 µM 48% | [13]; at 1.2 µM 6% | [13]; at 3.7 µM -1% | [13]; at 11.0 µM 48% | [14]; at 1.2 µM -1% | [14]; at 3.7 µM 19% | [14]; at 11.0 µM 64% | [15]; [17] 33% | [16]; at 1.2 µM 3% | [16]; at 3.7 µM 13% | [16]; at 11.0 µM 62%
active: [1]; at 33.0 µM 99% | [1]; at 100.0 µM 99% | [2]; at 33.0 µM 97% | [2]; at 100.0 µM 99% | [3]; at 33.0 µM 83% | [3]; at 100.0 µM 98% | [4]; at 33.0 µM 95% | [4]; at 100.0 µM 99% | [5]; at 33.0 µM 99% | [5]; [18] 96% | [5]; at 50.0 µM 99% | [5]; at 100.0 µM 99% | [6]; at 33.0 µM 99% | [6]; [18] 98% | [6]; at 50.0 µM 99.5% | [6]; at 100.0 µM 99% | [7]; at 33.0 µM 99% | [7]; at 100.0 µM 99% | [8]; [18] 95% | [8]; at 50.0 µM 99.2% | [9]; at 33.0 µM 99% | [9]; at 100.0 µM 99% | [10]; [18] 97% | [10]; at 50.0 µM 98.8% | [11]; at 33.0 µM 98% | [11]; [18] 97% | [11]; at 50.0 µM 99% | [11]; at 100.0 µM 99% | [12]; at 33.0 µM 99% | [12]; at 100.0 µM 99% | [13]; at 33.0 µM 99% | [13]; at 100.0 µM 99% | [14]; at 33.0 µM 99% | [14]; at 100.0 µM 99% | [15]; [18] 97% | [15]; at 50.0 µM 99.1% | [16]; at 33.0 µM 98% | [16]; at 100.0 µM 99%

Cc1cc[n+](C2=C(Nc3cccc(C(F)(F)F)c3)C(=O)c3ccccc3C2=O)cc1
inactive: [1]; at 1.2 µM 5% | [1]; at 3.7 µM 5% | [1]; at 11.0 µM 7% | [1]; at 33.0 µM 21% | [1]; at 100.0 µM 55% | [2]; at 1.2 µM 0% | [2]; at 3.7 µM 2% | [2]; at 11.0 µM 4% | [2]; at 33.0 µM 7% | [2]; at 100.0 µM 12% | [3]; at 1.2 µM 7% | [3]; at 3.7 µM 9% | [3]; at 11.0 µM 12% | [3]; at 33.0 µM 29% | [3]; at 100.0 µM 30% | [4]; at 1.2 µM -1% | [4]; at 3.7 µM 0% | [4]; at 11.0 µM 1% | [4]; at 33.0 µM 10% | [4]; at 100.0 µM 12% | [5]; at 1.2 µM 2% | [5]; at 3.7 µM 3% | [5]; [17] 10% | [5]; at 11.0 µM 8% | [5]; at 33.0 µM 34% | [5]; at 100.0 µM 59% | [6]; at 1.2 µM 1% | [6]; at 3.7 µM 4% | [6]; [17] 8% | [6]; at 11.0 µM -17% | [6]; at 33.0 µM -14% | [6]; [18] 36% | [6]; at 50.0 µM 68.2% | [6]; at 100.0 µM 10% | [7]; at 1.2 µM 0% | [7]; at 3.7 µM -8% | [7]; at 11.0 µM -5% | [7]; at 33.0 µM 0% | [7]; at 100.0 µM 14% | [8]; [17] 6% | [8]; [18] 39% | [8]; at 50.0 µM 62% | [9]; at 1.2 µM 3% | [9]; at 3.7 µM 4% | [9]; at 11.0 µM 6% | [9]; at 33.0 µM -3% | [9]; at 100.0 µM -4% | [10]; [17] 6% | [10]; [18] -4% | [10]; at 50.0 µM 46.4% | [11]; at 1.2 µM 4% | [11]; at 3.7 µM 5% | [11]; [17] 1% | [11]; at 11.0 µM 9% | [11]; at 33.0 µM 13% | [11]; [18] 49% | [11]; at 50.0 µM 46.8% | [11]; at 100.0 µM 44% | [12]; at 1.2 µM 1% | [12]; at 3.7 µM 1% | [12]; at 11.0 µM 3% | [12]; at 33.0 µM 8% | [12]; at 100.0 µM 12% | [13]; at 1.2 µM 3% | [13]; at 3.7 µM -2% | [13]; at 11.0 µM 1% | [13]; at 33.0 µM 1% | [13]; at 100.0 µM 10% | [14]; at 1.2 µM 0% | [14]; at 3.7 µM -1% | [14]; at 11.0 µM 0% | [14]; at 33.0 µM 3% | [14]; at 100.0 µM 16% | [15]; [17] 3% | [15]; [18] 3% | [15]; at 50.0 µM 61.9%
active: [5]; [18] 80% | [5]; at 50.0 µM 86.8%
